In test [1] the target is Sphingosine kinase 1 (Homo sapiens) (UniProt Q9NYA1). As to conditions: at 1 µM.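 Also: mean SPHK1 inhibition value reported from the GSK PKIS kinase panel screen.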
The target of test [2] is T1, Sphingosine kinase 2 (Homo sapiens) (UniProt Q9NRA0).
T1 sequence (whole entry): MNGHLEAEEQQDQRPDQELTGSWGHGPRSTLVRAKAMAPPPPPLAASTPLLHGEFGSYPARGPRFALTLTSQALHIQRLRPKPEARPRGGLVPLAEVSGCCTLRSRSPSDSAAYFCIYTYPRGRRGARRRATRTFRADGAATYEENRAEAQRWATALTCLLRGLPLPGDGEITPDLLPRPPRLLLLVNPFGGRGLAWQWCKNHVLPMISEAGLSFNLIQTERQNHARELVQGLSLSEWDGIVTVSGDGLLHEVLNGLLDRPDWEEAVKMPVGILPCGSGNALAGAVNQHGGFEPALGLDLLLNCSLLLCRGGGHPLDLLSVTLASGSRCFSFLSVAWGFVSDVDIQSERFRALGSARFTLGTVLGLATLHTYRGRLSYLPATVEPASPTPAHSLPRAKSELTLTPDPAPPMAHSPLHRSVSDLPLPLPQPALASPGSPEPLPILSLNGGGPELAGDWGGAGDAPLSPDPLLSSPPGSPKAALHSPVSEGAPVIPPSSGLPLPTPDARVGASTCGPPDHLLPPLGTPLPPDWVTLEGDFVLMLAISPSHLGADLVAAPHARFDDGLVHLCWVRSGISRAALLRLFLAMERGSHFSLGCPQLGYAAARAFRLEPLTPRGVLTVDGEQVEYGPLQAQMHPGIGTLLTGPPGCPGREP
The following applies: at 0.1 µM.

In test [3] the target is T1, Sphingosine kinase 2 (Homo sapiens). The following applies: at 1 µM.
Test [4] deals with Casein kinase II subunit alpha (Homo sapiens) (UniProt P68400). As to conditions: at 0.1 µM.
For test [5] the target is unchanged. As to conditions: at 1 µM.
Test [6] addresses T2, Inhibitor of nuclear factor kappa-B kinase subunit alpha (Homo sapiens) (UniProt O15111).
T2 sequence (whole entry): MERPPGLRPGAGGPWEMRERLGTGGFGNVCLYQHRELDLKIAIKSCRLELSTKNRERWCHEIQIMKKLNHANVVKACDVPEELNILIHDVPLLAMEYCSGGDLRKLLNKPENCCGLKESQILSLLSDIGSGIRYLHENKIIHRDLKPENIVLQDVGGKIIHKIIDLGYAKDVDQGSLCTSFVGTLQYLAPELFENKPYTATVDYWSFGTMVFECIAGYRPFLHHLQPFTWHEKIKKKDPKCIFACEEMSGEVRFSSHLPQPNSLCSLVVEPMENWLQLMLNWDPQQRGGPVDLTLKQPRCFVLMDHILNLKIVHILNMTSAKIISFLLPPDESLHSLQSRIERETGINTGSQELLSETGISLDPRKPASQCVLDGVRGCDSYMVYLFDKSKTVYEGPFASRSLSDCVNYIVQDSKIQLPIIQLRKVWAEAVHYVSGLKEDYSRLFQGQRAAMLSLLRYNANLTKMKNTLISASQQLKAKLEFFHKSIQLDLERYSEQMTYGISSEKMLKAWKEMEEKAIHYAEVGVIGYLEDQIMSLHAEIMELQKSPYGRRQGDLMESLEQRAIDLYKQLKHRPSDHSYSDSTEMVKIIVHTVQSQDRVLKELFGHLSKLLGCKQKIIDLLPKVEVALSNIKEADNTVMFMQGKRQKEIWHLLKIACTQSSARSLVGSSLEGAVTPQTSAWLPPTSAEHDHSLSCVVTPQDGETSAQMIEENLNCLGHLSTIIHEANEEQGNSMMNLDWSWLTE
As to conditions: at 0.1 µM.

Test [7] concerns the target T2, Inhibitor of nuclear factor kappa-B kinase subunit alpha (Homo sapiens). As to conditions: at 1 µM.
For test [8], the target named is T3, Inhibitor of nuclear factor kappa-B kinase subunit beta (Homo sapiens) (UniProt O14920).
T3 sequence (whole entry): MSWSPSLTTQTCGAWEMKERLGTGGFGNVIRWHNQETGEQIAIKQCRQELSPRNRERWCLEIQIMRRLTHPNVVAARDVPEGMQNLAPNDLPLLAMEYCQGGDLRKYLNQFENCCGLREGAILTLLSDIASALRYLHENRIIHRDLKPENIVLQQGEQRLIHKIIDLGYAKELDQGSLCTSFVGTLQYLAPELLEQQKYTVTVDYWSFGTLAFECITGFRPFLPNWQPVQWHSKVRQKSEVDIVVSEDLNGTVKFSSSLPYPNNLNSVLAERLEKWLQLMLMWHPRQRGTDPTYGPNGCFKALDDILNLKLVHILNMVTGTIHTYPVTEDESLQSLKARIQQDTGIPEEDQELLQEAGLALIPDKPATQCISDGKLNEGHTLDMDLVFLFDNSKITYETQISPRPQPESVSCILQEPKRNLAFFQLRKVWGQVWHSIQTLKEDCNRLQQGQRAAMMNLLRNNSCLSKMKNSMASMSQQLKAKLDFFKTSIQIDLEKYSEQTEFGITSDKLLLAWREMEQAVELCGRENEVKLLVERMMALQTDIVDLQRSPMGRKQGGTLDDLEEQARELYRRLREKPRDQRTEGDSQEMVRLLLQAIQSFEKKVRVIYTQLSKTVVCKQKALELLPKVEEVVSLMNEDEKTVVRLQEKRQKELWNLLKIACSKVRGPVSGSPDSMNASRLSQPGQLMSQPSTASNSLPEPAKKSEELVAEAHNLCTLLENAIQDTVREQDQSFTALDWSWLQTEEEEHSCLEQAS
The following applies: at 0.1 µM.

Test [9] addresses T3, Inhibitor of nuclear factor kappa-B kinase subunit beta (Homo sapiens). As to conditions: at 1 µM.
The target in test [10] is T4, Inhibitor of nuclear factor kappa-B kinase subunit epsilon (Homo sapiens) (UniProt Q14164).
T4 sequence (whole entry): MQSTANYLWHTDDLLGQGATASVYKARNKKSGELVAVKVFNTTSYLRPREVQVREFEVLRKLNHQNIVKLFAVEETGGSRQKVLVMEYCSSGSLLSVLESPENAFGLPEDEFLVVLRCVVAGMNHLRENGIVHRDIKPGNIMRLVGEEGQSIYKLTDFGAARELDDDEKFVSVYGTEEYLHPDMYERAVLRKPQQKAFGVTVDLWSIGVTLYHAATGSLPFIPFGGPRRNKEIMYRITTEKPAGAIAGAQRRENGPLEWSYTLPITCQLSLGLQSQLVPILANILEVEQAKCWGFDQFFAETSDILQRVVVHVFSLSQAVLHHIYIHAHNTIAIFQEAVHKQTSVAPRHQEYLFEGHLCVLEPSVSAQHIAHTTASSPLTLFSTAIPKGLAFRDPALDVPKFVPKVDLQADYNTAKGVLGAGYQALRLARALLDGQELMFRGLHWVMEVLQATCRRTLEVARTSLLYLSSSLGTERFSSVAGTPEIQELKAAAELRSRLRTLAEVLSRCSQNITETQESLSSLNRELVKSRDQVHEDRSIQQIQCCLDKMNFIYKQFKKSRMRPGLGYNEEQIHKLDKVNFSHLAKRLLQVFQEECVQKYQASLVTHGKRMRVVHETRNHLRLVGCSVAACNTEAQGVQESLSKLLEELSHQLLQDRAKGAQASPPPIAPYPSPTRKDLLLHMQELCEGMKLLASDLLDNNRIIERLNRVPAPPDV
As to conditions: at 0.1 µM.

The target of test [11] is T4, Inhibitor of nuclear factor kappa-B kinase subunit epsilon (Homo sapiens). As to conditions: at 1 µM.
Test [12] has as its target T5, Serine/threonine-protein kinase Nek1 (Homo sapiens) (UniProt Q96PY6).
T5 sequence (whole entry): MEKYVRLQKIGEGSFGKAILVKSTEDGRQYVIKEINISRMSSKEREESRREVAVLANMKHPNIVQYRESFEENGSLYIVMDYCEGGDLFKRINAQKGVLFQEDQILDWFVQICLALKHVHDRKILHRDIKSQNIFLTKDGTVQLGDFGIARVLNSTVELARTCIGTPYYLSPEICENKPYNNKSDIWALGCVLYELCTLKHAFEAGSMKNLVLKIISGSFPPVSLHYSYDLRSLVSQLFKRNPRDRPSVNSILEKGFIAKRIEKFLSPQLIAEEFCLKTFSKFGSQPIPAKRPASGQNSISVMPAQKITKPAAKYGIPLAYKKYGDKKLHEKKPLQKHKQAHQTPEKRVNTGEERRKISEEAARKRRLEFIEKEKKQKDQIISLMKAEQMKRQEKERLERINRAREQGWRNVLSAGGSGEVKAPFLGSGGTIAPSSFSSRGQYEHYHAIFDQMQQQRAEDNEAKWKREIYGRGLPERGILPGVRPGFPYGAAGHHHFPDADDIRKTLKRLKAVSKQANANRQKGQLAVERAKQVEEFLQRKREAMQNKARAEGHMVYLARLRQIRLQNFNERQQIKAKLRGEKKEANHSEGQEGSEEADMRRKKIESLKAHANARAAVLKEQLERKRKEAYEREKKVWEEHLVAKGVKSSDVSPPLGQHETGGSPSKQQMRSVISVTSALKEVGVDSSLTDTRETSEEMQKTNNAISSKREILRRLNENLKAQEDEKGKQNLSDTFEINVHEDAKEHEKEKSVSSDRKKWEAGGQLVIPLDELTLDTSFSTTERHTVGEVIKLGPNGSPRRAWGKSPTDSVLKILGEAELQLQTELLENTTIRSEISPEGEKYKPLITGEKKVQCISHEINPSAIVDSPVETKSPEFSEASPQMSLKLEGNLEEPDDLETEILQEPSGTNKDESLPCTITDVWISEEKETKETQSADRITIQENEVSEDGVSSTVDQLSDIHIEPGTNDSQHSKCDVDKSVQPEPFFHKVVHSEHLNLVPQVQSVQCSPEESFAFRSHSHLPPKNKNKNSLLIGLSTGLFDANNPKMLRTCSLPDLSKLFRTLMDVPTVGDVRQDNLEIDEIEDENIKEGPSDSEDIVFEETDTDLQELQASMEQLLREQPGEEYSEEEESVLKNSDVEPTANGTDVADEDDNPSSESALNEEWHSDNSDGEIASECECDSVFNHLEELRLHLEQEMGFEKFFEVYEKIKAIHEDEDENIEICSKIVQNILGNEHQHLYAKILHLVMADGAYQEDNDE
As to conditions: at 0.1 µM.

Test [13] deals with T5, Serine/threonine-protein kinase Nek1 (Homo sapiens). The following applies: at 1 µM.
For test [14], the target named is T6, Serine/threonine-protein kinase Nek2 (Homo sapiens) (UniProt P51955).
T6 sequence (whole entry): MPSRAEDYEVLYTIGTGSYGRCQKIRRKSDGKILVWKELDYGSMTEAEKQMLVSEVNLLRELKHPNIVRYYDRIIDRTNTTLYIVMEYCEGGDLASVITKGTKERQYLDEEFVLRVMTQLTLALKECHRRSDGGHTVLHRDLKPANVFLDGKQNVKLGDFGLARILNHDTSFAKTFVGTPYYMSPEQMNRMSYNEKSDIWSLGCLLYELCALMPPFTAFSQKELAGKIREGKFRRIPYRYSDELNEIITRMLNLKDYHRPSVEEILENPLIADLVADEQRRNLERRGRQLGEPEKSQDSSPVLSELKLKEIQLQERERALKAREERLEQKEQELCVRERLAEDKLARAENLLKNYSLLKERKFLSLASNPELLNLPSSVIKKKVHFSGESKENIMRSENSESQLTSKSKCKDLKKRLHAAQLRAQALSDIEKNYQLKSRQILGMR
The following applies: at 0.1 µM.

Test [15] has as its target T6, Serine/threonine-protein kinase Nek2 (Homo sapiens). The following applies: at 1 µM.
In test [16] the target is Serine/threonine-protein kinase Nek6 (Homo sapiens) (UniProt Q9HC98). The following applies: at 0.1 µM.
For test [17] the target is unchanged. The following applies: at 1 µM.
Test [18] deals with Serine/threonine-protein kinase Nek7 (Homo sapiens) (UniProt Q8TDX7). As to conditions: at 0.1 µM.
Test [19] has the same target. As to conditions: at 1 µM.
The target in test [20] is T7, Serine/threonine-protein kinase Nek9 (Homo sapiens) (UniProt Q8TD19).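 Also: reported value is the mean percent inhibition of NEK9.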
T7 sequence (whole entry): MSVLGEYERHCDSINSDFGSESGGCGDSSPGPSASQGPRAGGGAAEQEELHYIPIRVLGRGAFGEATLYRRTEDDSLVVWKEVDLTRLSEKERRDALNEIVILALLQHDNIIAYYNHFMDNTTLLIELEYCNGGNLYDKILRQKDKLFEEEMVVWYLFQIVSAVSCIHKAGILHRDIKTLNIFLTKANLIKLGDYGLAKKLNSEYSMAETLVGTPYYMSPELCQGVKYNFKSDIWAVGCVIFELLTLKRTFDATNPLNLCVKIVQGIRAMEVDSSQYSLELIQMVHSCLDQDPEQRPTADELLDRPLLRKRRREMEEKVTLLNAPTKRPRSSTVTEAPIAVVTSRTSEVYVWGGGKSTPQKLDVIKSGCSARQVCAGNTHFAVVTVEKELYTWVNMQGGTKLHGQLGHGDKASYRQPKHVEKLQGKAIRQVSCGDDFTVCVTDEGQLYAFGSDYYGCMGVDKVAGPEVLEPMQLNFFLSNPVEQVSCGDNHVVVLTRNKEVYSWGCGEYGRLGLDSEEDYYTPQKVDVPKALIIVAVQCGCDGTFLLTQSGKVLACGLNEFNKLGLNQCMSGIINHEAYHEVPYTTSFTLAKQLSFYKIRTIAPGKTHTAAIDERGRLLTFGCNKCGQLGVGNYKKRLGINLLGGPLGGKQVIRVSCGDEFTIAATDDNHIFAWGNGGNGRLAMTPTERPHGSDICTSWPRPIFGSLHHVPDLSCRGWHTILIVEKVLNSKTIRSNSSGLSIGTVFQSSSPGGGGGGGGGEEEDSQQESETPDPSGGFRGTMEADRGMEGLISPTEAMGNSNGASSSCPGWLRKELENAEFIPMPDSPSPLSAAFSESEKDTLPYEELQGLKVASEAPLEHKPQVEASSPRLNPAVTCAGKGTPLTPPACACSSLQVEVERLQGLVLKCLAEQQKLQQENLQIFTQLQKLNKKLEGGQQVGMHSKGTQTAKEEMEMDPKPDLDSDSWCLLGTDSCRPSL
The following applies: at 0.1 µM.

The term inhibition denotes the change of the read-out against control, counted positive when it falls.

Molecules are shown by their SMILES.

Serine/threonine-protein kinase Nek7 (Homo sapiens), sequence (Q8TDX7 whole entry, looked up): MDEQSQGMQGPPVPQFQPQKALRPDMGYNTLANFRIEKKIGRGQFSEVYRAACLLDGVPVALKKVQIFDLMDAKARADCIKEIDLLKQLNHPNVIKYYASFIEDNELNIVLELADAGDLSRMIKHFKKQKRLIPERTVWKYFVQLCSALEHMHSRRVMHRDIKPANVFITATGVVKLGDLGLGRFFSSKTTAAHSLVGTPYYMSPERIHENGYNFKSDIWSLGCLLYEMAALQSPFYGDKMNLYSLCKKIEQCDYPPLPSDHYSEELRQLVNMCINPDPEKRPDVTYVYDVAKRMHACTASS
Casein kinase II subunit alpha (Homo sapiens), sequence (P68400 whole entry, looked up): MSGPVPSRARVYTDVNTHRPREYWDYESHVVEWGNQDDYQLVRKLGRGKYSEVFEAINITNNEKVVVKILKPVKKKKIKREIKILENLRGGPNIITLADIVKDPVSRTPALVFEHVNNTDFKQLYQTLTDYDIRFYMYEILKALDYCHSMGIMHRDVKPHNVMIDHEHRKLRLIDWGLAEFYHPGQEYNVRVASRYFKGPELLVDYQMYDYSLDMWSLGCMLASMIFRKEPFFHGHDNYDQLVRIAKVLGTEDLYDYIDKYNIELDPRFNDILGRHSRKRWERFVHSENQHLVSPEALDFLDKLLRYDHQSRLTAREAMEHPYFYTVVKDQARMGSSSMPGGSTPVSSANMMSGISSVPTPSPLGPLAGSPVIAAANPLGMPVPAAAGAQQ
Serine/threonine-protein kinase Nek6 (Homo sapiens), sequence (Q9HC98 whole entry): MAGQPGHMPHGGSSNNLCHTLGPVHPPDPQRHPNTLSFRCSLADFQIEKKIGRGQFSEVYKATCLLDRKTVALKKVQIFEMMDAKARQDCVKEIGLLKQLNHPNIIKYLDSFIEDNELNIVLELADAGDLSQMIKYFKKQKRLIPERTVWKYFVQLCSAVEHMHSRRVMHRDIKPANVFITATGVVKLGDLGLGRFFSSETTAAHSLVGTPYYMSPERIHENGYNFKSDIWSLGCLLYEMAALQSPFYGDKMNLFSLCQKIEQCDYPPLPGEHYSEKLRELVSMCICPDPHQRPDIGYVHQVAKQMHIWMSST
Sphingosine kinase 1 (Homo sapiens), sequence (Q9NYA1 whole entry): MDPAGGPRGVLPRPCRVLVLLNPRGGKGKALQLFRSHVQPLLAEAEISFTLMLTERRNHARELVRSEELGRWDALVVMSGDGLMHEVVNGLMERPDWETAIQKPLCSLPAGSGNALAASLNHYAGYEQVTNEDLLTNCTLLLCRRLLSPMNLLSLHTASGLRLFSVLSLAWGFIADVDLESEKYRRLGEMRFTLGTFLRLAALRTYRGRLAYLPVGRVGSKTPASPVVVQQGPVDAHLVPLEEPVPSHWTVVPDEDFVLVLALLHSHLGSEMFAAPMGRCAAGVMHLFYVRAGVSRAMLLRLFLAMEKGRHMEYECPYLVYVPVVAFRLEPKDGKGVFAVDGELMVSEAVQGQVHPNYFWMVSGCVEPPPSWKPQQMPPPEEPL

`COc1c(C(N)=O)cc(-c2ccc(Cl)cc2)cc1-c1ccc(S(N)(=O)=O)cc1`: the inhibition in test [1] is 0.21%; in test [2], -0.78%; in test [3], 0.28%; in test [4] it was 1.48%; in test [5] it was 3.63%; in test [6] it was 2.15%. The inhibition in test [7] was 1.32%; in test [8], 6.58%; in test [9], 4.61%; in test [10], 8.74%; in test [11], 5.47%; in test [12], 2.17%. Further, the inhibition in [13] was found to be 4.16%; in [14], 6.76%; in [15] it was 5.43%; in [16], 0.6%; in test [17] it was 1.71%; in test [18] it was 4.31%. In addition, the inhibition was determined as 10.4% in [19] and 4.85% in [20].

These data come from ChEMBL document CHEMBL1961873, “Compounds: GSK PKIS; Assays: Nanosyn kinase panel” (2012).
